This note sets out measurements from PubChem BioAssay (EPA / NIEHS).

The structures appear in SMILES notation. Active and inactive are the calls of the source. How the source made its calls: active means hit-call score of the fitted dose curve at least 0.9, where 1 is the maximum; inactive means score below 0.9.

Common to all, as to settings: mRNA level, 48 h; actives raise or lower the signal
Read-out in test [1]: Heat shock 70 kDa protein 1 (HSPA1A), gene 3303
The test is described as follows: LTEA_HepaRG_HSPA1A: Life Technologies and Expression Analysis (LTEA) Assay for Heat shock 70 kDa protein 1 (HSPA1A) using HepaRG (AID 2283502). In short, it runs like this:
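HSPA1A induction in human HepaRG liver cells is measured after 48 h of chemical treatment (100 uM maximum, 0.5% DMSO vehicle). Expression comes from qRT-PCR normalized to endogenous controls.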

Read-out in test [2]: Hypoxia-inducible factor 1-alpha (Homo sapiens) (UniProt Q16665)
The test is described as follows: LTEA_HepaRG_HIF1A: Life Technologies and Expression Analysis (LTEA) Assay for Hypoxia-inducible factor 1 (HIF1A) Trancription factor using HepaRG (AID 2283503).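 Further: HIF1A transcript by TaqMan qRT-PCR normalized to ACTB GAPDH and POLR2A.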 In short, it runs like this: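 HepaRG, 48 h exposure, 8-pt half-log series from 100 uM, 0.5% DMSO vehicle, duplicates. Readout: HIF1A transcript by qRT-PCR (Fluidigm array), housekeeping-normalised. Bidirectional curve fit vs DMSO baseline.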

Read-out in test [3]: 3-Hydroxy-3-Methylglutaryl-CoA Synthase 2 (HMGCS2), HMGCS2 (gene 3158)
Kind of test: LTEA_HepaRG_HMGCS2: Life Technologies and Expression Analysis (LTEA) Assay for 3-Hydroxy-3-Methylglutaryl-CoA Synthase 2 (HMGCS2) using HepaRG (AID 2283504). In short, it runs like this:
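This steatosis marker was read as HMGCS2 mRNA change in HepaRG cells treated 48 h with up to 100 uM chemical. Normalisation used housekeeping genes; activity in either direction was fitted relative to 0.5% DMSO vehicle.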

Read-out in test [4]: HGF (gene 3082)
The test is described as follows: LTEA_HepaRG_HGF: Life Technologies and Expression Analysis (LTEA) Assay for Hepatocyte Growth Facto (HGF) using HepaRG (AID 2283505). Summed up: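 Using HepaRG monolayers kept in 0.5% DMSO, chemicals were tested in duplicate over eight half-log concentrations from 100 uM for 48 h. Endpoint: HGF mRNA change relative to DMSO, normalized to ACTB/GAPDH/POLR2A.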

Read-out in test [5]: Insulin Like Growth Factor 1 (IGF1), IGF1 (gene 3479)
Kind of test: LTEA_HepaRG_IGF1: Life Technologies and Expression Analysis (LTEA) Assay for Insulin Like Growth Factor 1 (IGF1) using HepaRG (AID 2283506). Summed up: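 Using human HepaRG liver cells, IGF1 transcript induction or suppression is measured 48 h after dosing across eight concentrations capped at 100 uM. Values derive from bidirectional concentration-response fitting with DMSO as baseline.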

Read-out in test [6]: Intercellular Adhesion Molecule 1 (ICAM1), ICAM1 (gene 3383)
Kind of test: LTEA_HepaRG_ICAM1: Life Technologies and Expression Analysis (LTEA) Assay for Intercellular Adhesion Molecule 1 (ICAM1) using HepaRG (AID 2283507). In short, it runs like this:
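Using the human liver line HepaRG, compounds are tested in duplicate over 48 h at concentrations up to 100 uM. Expression is determined by TaqMan qRT-PCR, normalized to endogenous controls, and analysed relative to 0.5% DMSO vehicle.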

Read-out in test [7]: Insulin-like growth factor-binding protein 1 (IGFBP1), IGFBP1 (gene 3484)
The test is described as follows: LTEA_HepaRG_IGFBP1: Life Technologies and Expression Analysis (LTEA) Assay for Insulin-like growth factor-binding protein 1 (IGFBP1) using HepaRG (AID 2283508). In short, it runs like this: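 HepaRG, 48 h, 8 conc. (max 100 uM, half-log), duplicates, 0.5% DMSO. Readout: TaqMan qRT-PCR, ACTB/GAPDH/POLR2A normalisation. Fit: bidirectional vs DMSO.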

Read-out in test [8]: Interleukin 6 (IL6), IL6 (gene 3569)
The test is described as follows: LTEA_HepaRG_IL6: Life Technologies and Expression Analysis (LTEA) Assay for Interleukin 6 (IL6) using HepaRG (AID 2283509). Summed up:
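HepaRG, ~100,000 cells/well, 48 h pre-culture; serum-free induction medium; cmpd 8-pt half-log from 100 uM, 0.5% DMSO, duplicate, 48 h. Lysis in RLT, TaqMan qRT-PCR; gain or loss vs DMSO.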

Read-out in test [9]: Interleukin 6 Receptor (IL6R), IL6R (gene 3570)
Kind of test: LTEA_HepaRG_IL6R: Life Technologies and Expression Analysis (LTEA) Assay for Interleukin 6 Receptor (IL6R) using HepaRG (AID 2283510).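 On AC50: differentiated human HepaRG liver cells in serum-free induction medium; TaqMan qRT-PCR signal normalized to ACTB GAPDH and POLR2A housekeeping genes.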 In short, it runs like this: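 Concentration-response in human liver HepaRG cells: eight concentrations from 100 uM downward by half-logs, 48 h exposure, 0.5% DMSO vehicle. IL6R mRNA change measured by qRT-PCR and fitted in both directions relative to vehicle.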

Read-out in test [10]: Potassium channel subfamily K member 1 (KCNK1), KCNK1 (gene 3775)
The test is described as follows: LTEA_HepaRG_KCNK1: Life Technologies and Expression Analysis (LTEA) Assay for Potassium channel subfamily K member 1 (KCNK1) using HepaRG (AID 2283511). In short, it runs like this: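 Gain or loss of KCNK1 mRNA is the read-out, quantified by qRT-PCR against three housekeeping genes after 48 h chemical treatment of human HepaRG liver cells. Concentrations ran from 100 uM downward in half-log steps, vehicle 0.5% DMSO.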

Read-out in test [11]: Keratin 19 (KRT19), KRT19 (gene 3880)
The test is described as follows: LTEA_HepaRG_KRT19: Life Technologies and Expression Analysis (LTEA) Assay for Keratin 19 (KRT19) using HepaRG (AID 2283512). In short, it runs like this:
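Readout is qRT-PCR of KRT19 mRNA, normalized to ACTB, GAPDH and POLR2A, from HepaRG cells treated 48 h with eight-point half-log dilutions topping at 100 uM. Activity in either direction is scored relative to 0.5% DMSO vehicle.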

Read-out in test [12]: JUN Transcription Factor, JUN (gene 3725)
The test is described as follows: LTEA_HepaRG_JUN: Life Technologies and Expression Analysis (LTEA) Assay for JUN Transcription Factor using HepaRG (AID 2283513). Summed up: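 Human HepaRG liver cells receive test chemicals in 0.5% DMSO for 48 h across an eight-point range topping at 100 uM. Expression changes in JUN are scored in both directions against the DMSO vehicle.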

Read-out in test [13]: Lipase C (LIPC), LIPC (gene 3990)
The test is described as follows: LTEA_HepaRG_LIPC: Life Technologies and Expression Analysis (LTEA) Assay for Lipase C (LIPC) using HepaRG (AID 2283514). Summed up:
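Read-out is LIPC transcript level by TaqMan qRT-PCR, normalized to three housekeeping genes, after 48 h chemical treatment of human HepaRG liver cells. Curves span eight concentrations topping at 100 uM; activity in either direction scored relative to 0.5% DMSO.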

Read-out in test [14]: Lipoprotein lipase (LPL), LPL (gene 4023)
The test is described as follows: LTEA_HepaRG_LPL: Life Technologies and Expression Analysis (LTEA) Assay for Lipoprotein lipase (LPL) using HepaRG (AID 2283515). In short, it runs like this: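 Read-out is LPL transcript level by qRT-PCR, normalized to three housekeeping genes and fitted bidirectionally against the DMSO control. Human HepaRG cells received chemicals for 48 h at up to 100 uM.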

Read-out in test [15]: MicroRNA 122 (MIR122), gene 406906
The test is described as follows: LTEA_HepaRG_MIR122: Life Technologies and Expression Analysis (LTEA) Assay for MicroRNA 122 (MIR122) using HepaRG (AID 2283516). Further: the transcript read is the microRNA miR-122. In short, it runs like this:
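HepaRG, 48 h exposure, 8-pt half-log from 100 uM, 0.5% DMSO; TaqMan qRT-PCR; bidirectional fit vs DMSO.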

Read-out in test [16]: matrix metalloproteinase-10 (MMP10), MMP10 (gene 4319)
The test is described as follows: LTEA_HepaRG_MMP10: Life Technologies and Expression Analysis (LTEA) Assay for matrix metalloproteinase-10 (MMP10) using HepaRG (AID 2283517). In short, it runs like this: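 Gain or loss of MMP10 mRNA is fitted relative to the 0.5% DMSO vehicle. The human hepatic line HepaRG receives a 48-hour serum-free exposure, in duplicate, with a maximum concentration of 100 uM.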

Read-out in test [17]: MYC, MYC (gene 4609)
Kind of test: LTEA_HepaRG_MYC: Life Technologies and Expression Analysis (LTEA) Assay for MYC using HepaRG (AID 2283518). In short, it runs like this: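 Expression changes were scored by TaqMan qRT-PCR with ACTB, GAPDH and POLR2A normalization. Cultures in serum-free induction medium received duplicate 8-point concentration series, highest 100 uM, for 48 h; DMSO (0.5%) served as baseline.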

Read-out in test [18]: matrix metalloproteinase-3 (MMP3), MMP3 (gene 4314)
Kind of test: LTEA_HepaRG_MMP3: Life Technologies and Expression Analysis (LTEA) Assay for matrix metalloproteinase-3 (MMP3) using HepaRG (AID 2283519). In short, it runs like this: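 HepaRG, human; 48 h dosing, 8 conc. (max 100 uM, half-log), duplicate, 0.5% DMSO. Readout: MMP3 transcript by Fluidigm TaqMan qRT-PCR, ACTB/GAPDH/POLR2A-normalised. Gain or loss fitted vs DMSO.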

Read-out in test [19]: Paternally Expressed 10 (PEG10), PEG10 (gene 23089)
Kind of test: LTEA_HepaRG_PEG10: Life Technologies and Expression Analysis (LTEA) Assay for Paternally Expressed 10 (PEG10) using HepaRG (AID 2283520).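 On AC50: differentiated HepaRG human liver cells in serum-free induction medium with 0.5% DMSO; PEG10 transcript by qRT-PCR normalised to ACTB GAPDH and POLR2A.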 In short, it runs like this: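 Chemicals tested on HepaRG cells for 48 h, highest concentration 100 uM. PEG10 expression assessed by qRT-PCR relative to DMSO control.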

Read-out in test [20]: Glutathione S-transferase M3 (GSTM3), GSTM3 (gene 2947)
The test is described as follows: LTEA_HepaRG_GSTM3: Life Technologies and Expression Analysis (LTEA) Assay for Glutathione S-transferase M3 (GSTM3) using HepaRG (AID 2283501). In short, it runs like this: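 Expression of GSTM3 is determined by qRT-PCR in human liver HepaRG cells treated 48 h with an 8-point half-log range from 100 uM in 0.5% DMSO.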

Chain of Hypoxia-inducible factor 1-alpha (Homo sapiens) (Q16665 whole entry, looked up): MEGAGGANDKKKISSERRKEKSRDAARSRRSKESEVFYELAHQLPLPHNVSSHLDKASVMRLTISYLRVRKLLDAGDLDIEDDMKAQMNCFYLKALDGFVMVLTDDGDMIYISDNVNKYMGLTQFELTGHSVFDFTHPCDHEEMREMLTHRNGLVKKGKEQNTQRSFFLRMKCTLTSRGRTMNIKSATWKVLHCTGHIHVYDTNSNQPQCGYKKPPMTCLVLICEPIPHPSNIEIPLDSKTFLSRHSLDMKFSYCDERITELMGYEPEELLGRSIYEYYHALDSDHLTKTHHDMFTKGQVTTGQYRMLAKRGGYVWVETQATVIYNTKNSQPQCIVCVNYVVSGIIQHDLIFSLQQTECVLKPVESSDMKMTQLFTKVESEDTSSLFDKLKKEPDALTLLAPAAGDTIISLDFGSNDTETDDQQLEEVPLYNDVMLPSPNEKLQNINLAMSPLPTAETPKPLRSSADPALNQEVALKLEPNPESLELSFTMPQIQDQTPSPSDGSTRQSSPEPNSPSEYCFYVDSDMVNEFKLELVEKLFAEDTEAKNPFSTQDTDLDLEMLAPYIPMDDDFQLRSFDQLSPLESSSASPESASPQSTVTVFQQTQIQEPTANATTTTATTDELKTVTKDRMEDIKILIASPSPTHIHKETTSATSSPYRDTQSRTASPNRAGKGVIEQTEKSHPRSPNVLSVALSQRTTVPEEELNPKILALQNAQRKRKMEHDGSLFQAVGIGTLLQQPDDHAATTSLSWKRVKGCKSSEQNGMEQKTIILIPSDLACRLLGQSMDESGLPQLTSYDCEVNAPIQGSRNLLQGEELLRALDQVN

As to `CCNc1nc(Cl)nc(NC(C)C)n1`, the result in [1], in [2], in [3], in [4], in [6] and in [7] was inactive. The outcome in test [8], in test [9], in test [10], in test [12], in test [13] and in [14] was inactive. Further, the outcome in [15], in test [16], in test [17], in test [18] and in [19] was inactive. Further, the AC50 was 50 µM (active) in [5] and 26.1 µM (active) in test [11].

On to `N#Cc1cc(Br)c(O)c(Br)c1`, for which the AC50 in [20] is 10.7 µM (active); in test [1], 10.6 µM (active); in test [2] it was 40 µM (active); in test [3] it was 33.3 µM (active); in test [4] it was 23.9 µM (active); in test [5], 17.4 µM (active). For the same compound, the AC50 in [6] was 69.9 µM (active); in test [7], 19.3 µM (active); in test [8] it was 34.5 µM (active); in test [9] it was 19.4 µM (active); in [11] it was 25.6 µM (active); in [12], 24.2 µM (active). For the same compound, the AC50 in test [13] is 23.5 µM (active); in [15] it was 14.2 µM (active); in test [18], 2.69 µM (active); in test [19], 10.5 µM (active). The compound was called inactive in test [10], in test [14], in test [16] and in [17].

For the compound `CC1COC(Cn2cncn2)(c2ccc(Oc3ccc(Cl)cc3)cc2Cl)O1` (stereo unspecified), the AC50 in test [1] is 87.2 µM (active); in test [2], 11.6 µM (active); in test [3], 11.7 µM (active); in test [5], 12.1 µM (active); in [6] it was 26.2 µM (active); in test [7], 19 µM (active). Also, the AC50 in test [8] is 31.9 µM (active); in [10] it was 33.1 µM (active); in test [11], 12.9 µM (active); in test [12], 62.4 µM (active); in [13], 12 µM (active); in [14], 12.4 µM (active). Besides, the AC50 in test [15] was 12.6 µM (active); in test [16], 30.8 µM (active); in test [17] it was 23.9 µM (active); in test [18], 31.7 µM (active); in [19] it was 59.1 µM (active). The result in test [4] and in [9] was inactive.

Take `COP(=S)(OC)Oc1nc(Cl)c(Cl)cc1Cl`: the outcome in test [1], in test [2], in [3], in [4], in [5] and in test [6] was inactive. Moreover, the result in [7], in test [8], in test [9], in [10], in test [11] and in test [12] was inactive. The compound was classed as inactive in test [13], in test [14], in test [15], in test [16], in test [17] and in [18]. Besides, the AC50 in [19] was 69 µM (active).

Consider `CNC(=S)S`, for which the outcome in [1], in [2], in test [3], in [4], in test [5] and in [6] was inactive. For the same compound, the result in test [7], in test [8], in test [9], in test [10], in [11] and in test [12] was inactive. For the same compound, the compound was called inactive in test [13], in test [14], in test [15], in [16], in [17] and in test [18]. In addition, the call in [19] was inactive.

Usually AC50 stands for the concentration giving half of the maximal activity seen.
